Results on 14 compounds are retold here after PubChem BioAssay.

The nature of assay [1]: liver-stage malaria parasite load reduction – cell-based, known kinase inhibitor set, luminescence, hepatoma host viability (AID 624392).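 Further: infected cells incubated roughly two days before readout.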 As to conditions: Plasmodium liver stage in hepatoma cells, luciferase luminescence, concentration not given here; liver cell % of control: measured here: host liver cell viability; parasite % of control: stronger effect = lower value.
Assay [2] can be described thus: altered dexamethasone sensitivity, NF-kB reporter, cell-based, luciferase, IL-1B stimulus (AID 624486).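 On percent of negative control (+Dex): 100% = mean signal of vehicle control wells on the plate.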 Particulars: IL-1B + dexamethasone, luminescence; percent of negative control (+Dex): actives lie on both sides, concentration not given here; z-score: measured here: IL-1B alone, no Dex.
The nature of assay [3]: C. elegans survival during P. aeruginosa infection – whole organism (AID 651566).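 Further: tested at 14 µM; sign flipped so higher z means a lower ratio.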 Particulars: C. elegans killed by P. aeruginosa, survival ratio.
Assay [4] is described as follows: pro-inflammatory signaling induction in mouse macrophages – cell-based, murine, luminescence (AID 652131). As to conditions: murine macrophage pro-inflammatory reporter, stronger effect = higher value.
Assay [5] concerns the target Cellular tumor antigen p53 (Homo sapiens) (UniProt P04637). As to the kind of experiment: GFP-p53 level modulators in HPV16+ cells – imaging, known kinase inhibitor set, EGFP/DsRed ratio (AID 1053116).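 Further: cells exposed to compounds for 24 h at 37 °C before reading.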 Particulars: GFP-p53 stability, stronger effect = higher value; EGFP object count: measured here: GFP-p53 positive objects count.
Assay [6] can be described thus: inducers of IRF3 signaling, differentiated THP-1 – cell-based, PMA-stimulated THP-1, luminescence (AID 1053176). As to conditions: PMA-differentiated THP-1, IRF3 reporter luminescence; stronger effect = higher value.
Assay [7] can be described thus: MELAS cybrid and Rieske KO viability enhancers – cell-based, MELAS cybrids, Rieske KO mouse fibroblasts, CellTiter-Glo, primary screen (AID 1508586;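 active means mean z-score across replicates of 1.96 or higher in either the MELAS or the Rieske mutant cell line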;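 further: z relative to plate mean and SD of compound and empty wells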). As to conditions: low glucose. In general terms: In ATP-based viability assays light output follows the ATP content of the culture.
Setting [8] is: MELAS cybrid survival, CellTiter-Glo 48 h, stronger effect = higher value.
Where [9] appears, read: Rieske KO mouse fibroblast survival, CellTiter-Glo 72 h.

Activity calls are given as the source filed them. Unless noted, how the calls were made is not given here.

Cellular tumor antigen p53 (Homo sapiens), sequence (P04637 whole entry, looked up): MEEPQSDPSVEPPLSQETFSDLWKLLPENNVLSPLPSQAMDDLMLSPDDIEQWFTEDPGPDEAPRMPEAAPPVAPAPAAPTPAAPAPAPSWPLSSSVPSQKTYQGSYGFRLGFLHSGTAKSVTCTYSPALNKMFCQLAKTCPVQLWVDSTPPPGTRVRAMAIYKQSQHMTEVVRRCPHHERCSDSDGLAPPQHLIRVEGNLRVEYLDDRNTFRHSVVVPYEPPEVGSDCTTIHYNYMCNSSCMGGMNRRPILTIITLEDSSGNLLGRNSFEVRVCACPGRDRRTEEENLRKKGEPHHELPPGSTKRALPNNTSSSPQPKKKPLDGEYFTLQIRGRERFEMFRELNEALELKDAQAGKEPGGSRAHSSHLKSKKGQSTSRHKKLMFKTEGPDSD

For the compound `COc1cc(Nc2nccc(-c3cnn4ncccc34)n2)cc(OC)c1`, the liver cell % of control in assay [1] was found to be 132%. Further, in assay [1], the parasite % of control was 14.2% (inactive). The percent of negative control (+Dex) in assay [2] was 29% (active). For the same compound, the z-score in assay [2] is -7.79; in assay [3], 0.5 (inactive); in assay [4], -1.96 (inactive); in assay [7] (setting [8]) it was 1.1 (inactive); in assay [7] (setting [9]), 0.69. Besides, the EGFP object count in assay [5] is 2.5. Besides, the EGFP/DsRed ratio in assay [5] is 0.0482 (inactive). Moreover, in assay [6], the fraction signal was -0.004 (inactive).

As to `COc1cc(Nc2ncc3c(C)nc(-c4cccc(Oc5ccccc5)c4)n3n2)cc(OC)c1OC`, the liver cell % of control in assay [1] was 92.5%. For the same compound, in assay [1], the parasite % of control was 147% (inactive). In addition, the percent of negative control (+Dex) in assay [2] is 77% (inactive). The z-score in assay [2] is -1.34; in assay [3], 0.075 (inactive); in assay [4] it was -0.606 (inactive); in assay [7] (setting [8]), 0.38 (inactive); in assay [7] (setting [9]), 0.0156. For the same compound, in assay [5], the EGFP object count stood at 8.5. In assay [5], the EGFP/DsRed ratio is 0.0854 (inactive). The fraction signal in assay [6] is 0 (inactive).

Compound `CCCN(CCS(C)(=O)=O)Cc1ccc(-c2ccc3ncnc(Nc4ccc(OCc5cccc(F)c5)c(Cl)c4)c3c2)o1` gave a liver cell % of control in assay [1] of 100%. In assay [1], the parasite % of control was 108% (inactive). In addition, the percent of negative control (+Dex) in assay [2] was 74.5% (inactive). Moreover, the z-score in assay [2] is -1.22; in assay [3], 1.21 (inactive); in assay [4] it was 1.79 (inactive); in assay [7] (setting [8]), -0.517 (inactive); in assay [7] (setting [9]), -0.151. Besides, in assay [5], the EGFP object count was determined as 4.5. Besides, in assay [5], the EGFP/DsRed ratio was 0.083 (inactive). In addition, the fraction signal in assay [6] is -0.0115 (inactive).

As for `Fc1ccc(-c2c(-c3ccncc3)nc3n2CCS3)cc1`, the liver cell % of control in assay [1] stood at 113%. The parasite % of control in assay [1] is 89.2% (inactive). Moreover, the percent of negative control (+Dex) in assay [2] was 40% (active). Further, the z-score in assay [2] was -5.96; in assay [3], -1.12 (inactive); in assay [4] it was 1.33 (inactive); in assay [7] (setting [8]), -0.499 (inactive); in assay [7] (setting [9]), -0.254. The EGFP object count in assay [5] came out at 1.5. In assay [5], the EGFP/DsRed ratio is 0.0335 (inactive). Also, the fraction signal in assay [6] is -0.0075 (inactive).

For `CCc1nccc2c1nc(-c1nonc1N)n2CC`, the liver cell % of control in assay [1] was 89.7%. Besides, the parasite % of control in assay [1] is 130% (inactive). Besides, the percent of negative control (+Dex) in assay [2] is 67% (inactive). In addition, the z-score is -2.37 in assay [2]; -0.475 (inactive) in assay [3]; -0.569 (inactive) in assay [4]; 0.0182 (inactive) in assay [7] (setting [8]); -0.326 in assay [7] (setting [9]). Further, the EGFP object count in assay [5] was determined as 2.5. Also, the EGFP/DsRed ratio in assay [5] was 0.0232 (inactive). The fraction signal in assay [6] was 0.005 (inactive).

In assay [1], `Cc1nn(C)c2cc(N(C)c3ccnc(Nc4cccc(S(N)(=O)=O)c4)n3)ccc12` yielded a liver cell % of control of 71.5%. Besides, the parasite % of control in assay [1] is 67% (inactive). Besides, the percent of negative control (+Dex) in assay [2] was 82% (inactive). Besides, the z-score in assay [2] was 0.54; in assay [3], 0.53 (inactive); in assay [4], 3.14 (inactive); in assay [7] (setting [8]), -0.638 (inactive); in assay [7] (setting [9]), 0.0293. Further, the EGFP object count in assay [5] is 2. For the same compound, in assay [5], the EGFP/DsRed ratio is 0.0899 (inactive). In addition, in assay [6], the fraction signal was -0.0065 (inactive).

In assay [1], `NC(=O)c1cccc(Nc2nccc(Nc3cccc(F)c3)n2)c1` gave a liver cell % of control of 116%. Also, the parasite % of control in assay [1] is 398% (inactive). In addition, the percent of negative control (+Dex) in assay [2] was 208% (active). Moreover, the z-score in assay [2] is 8.4; in assay [3] it was 1.67 (inactive); in assay [4] it was 0.244 (inactive); in assay [7] (setting [8]), -0.778 (inactive); in assay [7] (setting [9]) it was -0.359. Besides, the EGFP object count in assay [5] came out at 2. Also, the EGFP/DsRed ratio in assay [5] is 0.0178 (inactive). Further, the fraction signal in assay [6] is 0.002 (inactive).

With `COc1ccc(Nc2ncc(-c3ccccc3)o2)cc1OC`, in assay [1], the liver cell % of control was 152%. Besides, the parasite % of control in assay [1] is 101% (inactive). In addition, the percent of negative control (+Dex) in assay [2] is 154% (inactive). Moreover, the z-score in assay [2] was 4.41; in assay [3], -0.885 (inactive); in assay [4] it was 4.21 (inactive); in assay [7] (setting [8]), 1.52 (inactive); in assay [7] (setting [9]) it was 0.00272. Also, the EGFP object count in assay [5] is 3. The EGFP/DsRed ratio in assay [5] is 0.0153 (inactive). Moreover, in assay [6], the fraction signal is -0.0085 (inactive).

`COc1ccc2cc(-c3c(-c4ccncc4)nc(-c4ccc(S(C)=O)cc4)n3C)ccc2c1` (centres undefined): the liver cell % of control in assay [1] was determined as 117%. Further, in assay [1], the parasite % of control was 121% (inactive). In addition, the percent of negative control (+Dex) in assay [2] is 93.5% (inactive). For the same compound, the z-score in assay [2] is 0.505; in assay [3], -0.78 (inactive); in assay [4] it was 0.151 (inactive); in assay [7] (setting [8]) it was -0.944 (inactive); in assay [7] (setting [9]) it was -0.225. Also, the EGFP object count in assay [5] came out at 5. Further, in assay [5], the EGFP/DsRed ratio is 0.161 (inactive). The fraction signal in assay [6] is -0.0035 (inactive).

Turning to `CC(=O)Nc1cccc(C#Cc2cncnc2Nc2ccc(OCc3cccc(F)c3)c(Cl)c2)n1`, in assay [1], the liver cell % of control is 82.2%. In addition, the parasite % of control in assay [1] is 102% (inactive). Besides, the percent of negative control (+Dex) in assay [2] was 68% (inactive). Further, the z-score in assay [2] is -2.19; in assay [3], 0.02 (inactive); in assay [4] it was 0.499 (inactive); in assay [7] (setting [8]), 0.392 (inactive); in assay [7] (setting [9]), -0.337. Also, the EGFP object count in assay [5] amounted to 6.5. The EGFP/DsRed ratio in assay [5] was 0.198 (inactive). Also, the fraction signal in assay [6] is -0.0035 (inactive).

The compound `N#Cc1c(NC(=O)c2ccc(F)cc2)sc2c1CCCC2` gave a liver cell % of control in assay [1] of 159%. Moreover, the parasite % of control in assay [1] was 137% (inactive). In addition, in assay [2], the percent of negative control (+Dex) was 246% (active). The z-score in assay [2] is 14.3; in assay [3] it was -0.855 (inactive); in assay [4], 3.47 (inactive); in assay [7] (setting [8]) it was -0.073 (inactive); in assay [7] (setting [9]), 0.00203. The EGFP object count in assay [5] worked out at 6. In addition, in assay [5], the EGFP/DsRed ratio is 0.0854 (inactive). The fraction signal in assay [6] is -0.006 (inactive).

The compound `COC(=O)Nc1nc2ccc(Oc3cccc(NC(=O)Nc4cc(C(F)(F)F)ccc4F)c3)cc2[nH]1` displayed a liver cell % of control in assay [1] of 103%. The parasite % of control in assay [1] is 148% (inactive). For the same compound, the percent of negative control (+Dex) in assay [2] was 104% (inactive). In addition, the z-score in assay [2] was 2.25; in assay [3], 1.03 (inactive); in assay [4] it was 4.52 (inactive); in assay [7] (setting [8]), -0.76 (inactive); in assay [7] (setting [9]) it was 0.691. Also, the EGFP object count in assay [5] stood at 4. The EGFP/DsRed ratio in assay [5] is 0.18 (inactive). The fraction signal in assay [6] was -0.0045 (inactive).

As for `CNC(=O)c1cccc(C#Cc2cncnc2Nc2ccc(OCc3cccc(F)c3)c(Cl)c2)c1`, the liver cell % of control in assay [1] was determined as 105%. Also, in assay [1], the parasite % of control was 143% (inactive). Also, in assay [2], the percent of negative control (+Dex) is 78% (inactive). Moreover, the z-score in assay [2] is -0.47; in assay [3], 0.59 (inactive); in assay [4], -0.769 (inactive); in assay [7] (setting [8]) it was -1.16 (inactive); in assay [7] (setting [9]), -0.232. Further, the EGFP object count in assay [5] is 1. In addition, the EGFP/DsRed ratio in assay [5] is 0.0111 (inactive). Also, the fraction signal in assay [6] is 0.003 (inactive).

In assay [1], `Cc1nnc(-c2ccc(C)c(-c3ccc(C(=O)NCc4ccc(Cl)cc4)cc3)c2)o1` returned a liver cell % of control of 161%. Moreover, the parasite % of control in assay [1] is 31.3% (inactive). In assay [2], the percent of negative control (+Dex) is 106% (inactive). Moreover, the z-score in assay [2] is 1.07; in assay [3] it was 0.9 (inactive); in assay [4], -0.451 (inactive); in assay [7] (setting [8]), -0.978 (inactive); in assay [7] (setting [9]) it was -0.533. The EGFP object count in assay [5] was determined as 2. The EGFP/DsRed ratio in assay [5] was 0.079 (inactive). In addition, the fraction signal in assay [6] was -0.0105 (inactive).
